# Reference: the supplement of paper PMC4466140
# B1: unnamed (peptide)
# chain: LLRRTIPKRPFYHVL
# B2: unnamed (peptide)
# chain: HRRRRVFSIPSLKSI
# Assays:
# Assay in all cases: SPOT peptide array binding signal intensity (averaged, normalized) (arbitrary units (background-subtracted, floor 0; scale differs between SH3 domains)); higher = stronger binding of the SH3 domain to the peptide
# [1] = biological target: CaNbp2
# Method in brief: (§1)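 Spot intensities were captured after detection with anti-GST antibody, an HRP-linked anti-mouse secondary and luminol, and quantified with Genespotter. The probes were GST-fused SH3 domains from four yeast species, produced in E. coli BL21(DE3), purified on glutathione Sepharose and incubated at 10 μg/ml overnight at 4°C on cellulose-bound synthetic 15-mer peptides with cysteines replaced by serines. Binding signal is the normalized, background-subtracted spot intensity averaged over replicates, and its arbitrary units differ between domains.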
# [2] = biological target: CaRvs167
# Method in brief: as §1
# [3] = biological target: CaRvs167-3
# Method in brief: as §1
# [4] = biological target: CaSho1
# Method in brief: as §1
# [5] = biological target: CaSla1-D1-D2
# Method in brief: as §1
# [6] = biological target: CaSla1-D3
# Method in brief: as §1
# [7] = biological target: ScAbp1
# Method in brief: as §1
# [8] = biological target: ScBbc1
# Method in brief: as §1
# [9] = biological target: ScBem1-D1
# Method in brief: as §1
# [10] = biological target: ScBzz1-D1
# Method in brief: as §1
# [11] = biological target: ScBzz1-D2
# Method in brief: as §1
# [12] = biological target: ScCyk3
# Method in brief: as §1
# [13] = biological target: ScFus1
# Method in brief: as §1
# [14] = biological target: ScHof1
# Method in brief: as §1
# [15] = biological target: ScHse1
# Method in brief: as §1
# [16] = biological target: ScLsb1
# Method in brief: as §1
# [17] = biological target: ScLsb2
# Method in brief: as §1
# [18] = biological target: ScLsb3
# Method in brief: as §1
# [19] = biological target: ScLsb4
# Method in brief: as §1
# [20] = biological target: ScMyo3
# Method in brief: as §1
# [21] = biological target: ScMyo5
# Method in brief: as §1
# [22] = biological target: ScNbp2
# Method in brief: as §1
# [23] = biological target: ScPex13
# Method in brief: as §1
# [24] = biological target: ScRvs167
# Method in brief: as §1
# [25] = biological target: ScSho1
# Method in brief: as §1
# [26] = biological target: ScSla1-D1-D2
# Method in brief: as §1
# [27] = biological target: ScSla1-D3
# Method in brief: as §1
# [28] = biological target: SpAbp1-D1
# Method in brief: as §1
# [29] = biological target: SpBbc1
# Method in brief: as §1
# [30] = biological target: SpBzz1-D1
# Method in brief: as §1
# [31] = biological target: SpBzz1-D2
# Method in brief: as §1
# [32] = biological target: SpCyk3
# Method in brief: as §1
# [33] = biological target: SpHof1
# Method in brief: as §1
# [34] = biological target: SpHof1-2
# Method in brief: as §1
# [35] = biological target: SpHof1-3
# Method in brief: as §1
# [36] = biological target: SpHse1
# Method in brief: as §1
# [37] = biological target: SpLsb1
# Method in brief: as §1
# [38] = biological target: SpLsb4
# Method in brief: as §1
# [39] = biological target: SpMyo1
# Method in brief: as §1
# [40] = biological target: SpNbp2
# Method in brief: as §1
# [41] = biological target: SpPex13
# Method in brief: as §1
# [42] = biological target: SpRvs167
# Method in brief: as §1
# [43] = biological target: SpSla1-D1-D2
# Method in brief: as §1
# [44] = biological target: SpSla1-D3
# Method in brief: as §1
# [45] = biological target: AgAbp1
# Method in brief: as §1
# [46] = biological target: AgBbc1
# Method in brief: as §1
# [47] = biological target: AgBem1-D1
# Method in brief: as §1
# [48] = biological target: AgBzz1-D1
# Method in brief: as §1
# [49] = biological target: AgBzz1-D2
# Method in brief: as §1
# [50] = biological target: AgCyk3
# Method in brief: as §1
# [51] = biological target: AgFus1
# Method in brief: as §1
# [52] = biological target: AgHof1
# Method in brief: as §1
# [53] = biological target: AgHse1
# Method in brief: as §1
# [54] = biological target: AgLsb1
# Method in brief: as §1
# [55] = biological target: AgLsb4
# Method in brief: as §1
# [56] = biological target: AgMyo5
# Method in brief: as §1
# [57] = biological target: AgNbp2
# Method in brief: as §1
# [58] = biological target: AgRvs167
# Method in brief: as §1
# [59] = biological target: AgSho1
# Method in brief: as §1
# [60] = biological target: AgSla1-D1-D2
# Method in brief: as §1
# [61] = biological target: AgSla1-D3
# Method in brief: as §1
# [62] = biological target: CaAbp1-D1
# Method in brief: as §1
# [63] = biological target: CaAbp1-D2
# Method in brief: as §1
# [64] = biological target: CaBbc1
# Method in brief: as §1
# [65] = biological target: CaBem1-D1
# Method in brief: as §1
# [66] = biological target: CaBzz1-D1
# Method in brief: as §1
# [67] = biological target: CaBzz1-D2
# Method in brief: as §1
# [68] = biological target: CaCyk3
# Method in brief: as §1
# [69] = biological target: CaFus1
# Method in brief: as §1
# [70] = biological target: CaHof1
# Method in brief: as §1
# [71] = biological target: CaHse1
# Method in brief: as §1
# [72] = biological target: CaLsb1
# Method in brief: as §1
# [73] = biological target: CaLsb4
# Method in brief: as §1
# [74] = biological target: CaMyo5
# Method in brief: as §1
binder,measurement,setting,value
B1,SPOT peptide array binding signal intensity,[1],262
same,SPOT peptide array binding signal intensity,[2],48.2
same,SPOT peptide array binding signal intensity,[3],92
same,SPOT peptide array binding signal intensity,[4],608
same,SPOT peptide array binding signal intensity,[5],140
same,SPOT peptide array binding signal intensity,[6],3
same,SPOT peptide array binding signal intensity,[7],23.5
same,SPOT peptide array binding signal intensity,[8],25.5
same,SPOT peptide array binding signal intensity,[9],7
same,SPOT peptide array binding signal intensity,[10],3.5
same,SPOT peptide array binding signal intensity,[11],13
same,SPOT peptide array binding signal intensity,[12],26
same,SPOT peptide array binding signal intensity,[13],307
same,SPOT peptide array binding signal intensity,[14],1.5
same,SPOT peptide array binding signal intensity,[15],898
same,SPOT peptide array binding signal intensity,[16],44.2
same,SPOT peptide array binding signal intensity,[17],13
same,SPOT peptide array binding signal intensity,[18],855
same,SPOT peptide array binding signal intensity,[19],18.5
same,SPOT peptide array binding signal intensity,[20],0.5
same,SPOT peptide array binding signal intensity,[21],≤ 0
same,SPOT peptide array binding signal intensity,[22],343
same,SPOT peptide array binding signal intensity,[23],110
same,SPOT peptide array binding signal intensity,[24],612
same,SPOT peptide array binding signal intensity,[25],357
same,SPOT peptide array binding signal intensity,[26],146
same,SPOT peptide array binding signal intensity,[27],2
same,SPOT peptide array binding signal intensity,[28],402
same,SPOT peptide array binding signal intensity,[29],5
same,SPOT peptide array binding signal intensity,[30],76
same,SPOT peptide array binding signal intensity,[31],≤ 0
same,SPOT peptide array binding signal intensity,[32],≤ 0
same,SPOT peptide array binding signal intensity,[33],73
same,SPOT peptide array binding signal intensity,[34],3.25
same,SPOT peptide array binding signal intensity,[35],401
same,SPOT peptide array binding signal intensity,[36],372
same,SPOT peptide array binding signal intensity,[37],36.5
same,SPOT peptide array binding signal intensity,[38],463
same,SPOT peptide array binding signal intensity,[39],0.5
same,SPOT peptide array binding signal intensity,[40],181
same,SPOT peptide array binding signal intensity,[41],1.5
same,SPOT peptide array binding signal intensity,[42],227
same,SPOT peptide array binding signal intensity,[43],≤ 0
same,SPOT peptide array binding signal intensity,[44],11
B2,SPOT peptide array binding signal intensity,[45],65.5
same,SPOT peptide array binding signal intensity,[46],88.2
same,SPOT peptide array binding signal intensity,[47],426
same,SPOT peptide array binding signal intensity,[48],45
same,SPOT peptide array binding signal intensity,[49],28.5
same,SPOT peptide array binding signal intensity,[50],18
same,SPOT peptide array binding signal intensity,[51],1100
same,SPOT peptide array binding signal intensity,[52],117
same,SPOT peptide array binding signal intensity,[53],2250
same,SPOT peptide array binding signal intensity,[54],51.2
same,SPOT peptide array binding signal intensity,[55],264
same,SPOT peptide array binding signal intensity,[56],6
same,SPOT peptide array binding signal intensity,[57],470
same,SPOT peptide array binding signal intensity,[58],15.8
same,SPOT peptide array binding signal intensity,[59],168
same,SPOT peptide array binding signal intensity,[60],776
same,SPOT peptide array binding signal intensity,[61],11
same,SPOT peptide array binding signal intensity,[62],703
same,SPOT peptide array binding signal intensity,[63],734
same,SPOT peptide array binding signal intensity,[64],198
same,SPOT peptide array binding signal intensity,[65],100
same,SPOT peptide array binding signal intensity,[66],60
same,SPOT peptide array binding signal intensity,[67],69
same,SPOT peptide array binding signal intensity,[68],75
same,SPOT peptide array binding signal intensity,[69],1310
same,SPOT peptide array binding signal intensity,[70],0.5
same,SPOT peptide array binding signal intensity,[71],232
same,SPOT peptide array binding signal intensity,[72],2.5
same,SPOT peptide array binding signal intensity,[73],196
same,SPOT peptide array binding signal intensity,[74],3.5
same,SPOT peptide array binding signal intensity,[1],887
same,SPOT peptide array binding signal intensity,[2],103
same,SPOT peptide array binding signal intensity,[3],319
same,SPOT peptide array binding signal intensity,[4],1550
same,SPOT peptide array binding signal intensity,[5],49
same,SPOT peptide array binding signal intensity,[6],29.5
same,SPOT peptide array binding signal intensity,[7],38
same,SPOT peptide array binding signal intensity,[8],43.5
same,SPOT peptide array binding signal intensity,[9],76
same,SPOT peptide array binding signal intensity,[10],21
same,SPOT peptide array binding signal intensity,[11],51
same,SPOT peptide array binding signal intensity,[12],238
same,SPOT peptide array binding signal intensity,[13],1620
same,SPOT peptide array binding signal intensity,[14],3
same,SPOT peptide array binding signal intensity,[15],2170
same,SPOT peptide array binding signal intensity,[16],48.8
same,SPOT peptide array binding signal intensity,[17],12.5
same,SPOT peptide array binding signal intensity,[18],780
same,SPOT peptide array binding signal intensity,[19],44.5
same,SPOT peptide array binding signal intensity,[20],9.75
same,SPOT peptide array binding signal intensity,[21],8
same,SPOT peptide array binding signal intensity,[22],841
same,SPOT peptide array binding signal intensity,[23],≤ 0
same,SPOT peptide array binding signal intensity,[24],95.5
same,SPOT peptide array binding signal intensity,[25],1320
same,SPOT peptide array binding signal intensity,[26],321
same,SPOT peptide array binding signal intensity,[27],12.8
same,SPOT peptide array binding signal intensity,[28],293
same,SPOT peptide array binding signal intensity,[29],12
same,SPOT peptide array binding signal intensity,[30],122
